This is an account of results in PubChem BioAssay (NCATS).

In test [1] the target is Cytochrome P450 3A7 (Homo sapiens) (UniProt P24462). Nature of the test: Cytochrome P450 family 3 subfamily A member 7 (CYP3A7) small molecule antagonists: luciferase biochemical qHTS assay (AID 1963596). Also: % is scaled to controls: 0 for no effect and ±100 for the full control effect; nearly all actives have a fitted effect of over 40% in size. The note with it: P450-Glo CYP3A7 enzyme luminescence, 1 h; series mostly up to 57.4 µM. The method, boiled down: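 Luminescence from luciferin released by CYP3A7 from a proluciferin substrate, read 20 min after detection reagent. Compound and enzyme-substrate mix sat 10 min before NADPH regeneration solution; reaction ran 1 h at room temperature.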
In general terms: Quantitative high-throughput screening tests each substance at several concentrations.

The nature of test [2]: Viability qHTS for spleen associated tyrosine kinase inhibitor (SYKi) naive MV4-11 cells (AID 1963823). Also: nearly all actives have a fitted effect of over 40% in size. Also: potency is read from the fitted curve at half-maximal effect. Particulars: MV4-11 AML viability, CellTiter-Glo luminescence, 72 h; series mostly up to 45 µM. The method, boiled down: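 Viability of MV4-11 AML cells lacking prior SYK inhibitor exposure is scored by CellTiter-Glo luminescence following 72 hr compound incubation at 37 C, 5% CO2, seeded at 500 cells per well.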

Test [3] can be described thus: Viability qHTS for spleen associated tyrosine kinase inhibitor (SYKi) drug resistant MV4-11 cells (AID 1963824). Also: nearly all actives have a fitted effect of over 35% in size. Also: potency is read from the fitted curve at half-maximal effect. The note with it: SYKi-resistant MV4-11 viability, CellTiter-Glo, 72 h; series mostly up to 45 µM. The method, boiled down:
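CellTiter-Glo luminescence, read 10 min after reagent addition, reports viability after a 72 hr compound exposure. Cells are an MV4-11 line made resistant to SYK inhibition, seeded at 500 per well onto compound-containing plates.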

Test [4] is described as follows: Quantitative highthroughput screen to assess conditional lethalithy of NOMO1 cells grown in RPMI1640 with untreated serum (RPMI+s) (AID 1963876). Also: nearly all actives have a fitted effect of over 35% in size. Also: potency is read from the fitted curve at half-maximal effect.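 As to Viability: 100% = DMSO wells and 0% = empty wells without cells.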 The note with it: NOMO1 AML cells in RPMI+serum, CellTiter-Glo viability, 48 h; series mostly up to 45.8 µM. The method in brief:
(§1)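 Each medium arm—HPLM with 10% dialyzed FBS, or RPMI1640 with 5 mM glucose and 10% untreated or dialyzed FBS—was screened against an 11-point, 3-fold compound titration for 48 h at 37 °C, with CellTiter-Glo luminescence as endpoint.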

The nature of test [5]: Quantitative highthroughput screen to assess conditional lethalithy of NOMO1 cells grown in RPMI1640 with dialyzed fetal bovine serum (RPMI+ds) (AID 1963877). Also: nearly all actives have a fitted effect of over 30% in size. Also: potency is read from the fitted curve at half-maximal effect.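 As to Viability: 100% = DMSO control wells and 0% = empty wells.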 The note with it: NOMO1 in RPMI+dialyzed FBS viability, ATP luminescence, 48 h; series mostly up to 45.8 µM. The method, boiled down:
as §1

The nature of test [6]: Quantitative highthroughput screen to assess conditional lethalithy of NOMO1 cells grown in Human Plasma-Like Medium with dialyzed fetal bovine serum (HPLM+ds) (AID 1963878). Also: nearly all actives have a fitted effect of over 35% in size. Also: potency is read from the fitted curve at half-maximal effect.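 As to Viability: 100% = DMSO wells and 0% = empty wells on each plate.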 Particulars: NOMO1 AML cells in HPLM+ds, CellTiter-Glo viability, 48 h; series mostly up to 45.8 µM. The method, boiled down: as §1
(Cellular ATP, detected with luciferase, serves as a proxy for viable cell number.)

Test [7] in a line: Quantitative highthroughput screen to assess conditional lethalithy of P12 Ichikawa cells grown in Human Plasma-Like Medium with dialyzed fetal bovine serum (HPLM+ds) (AID 1963879). Also: nearly all actives have a fitted effect of over 35% in size. The note with it: ATP luminescence, 48 h; Potency: viability; series mostly up to 45.8 µM. The method in brief: as §1
The nature of test [8]: Quantitative highthroughput screen to assess conditional lethalithy of P12 Ichikawa cells grown in RPMI1640 with dialyzed fetal bovine serum (RPMI+ds) (AID 1963880). Also: nearly all actives have a fitted effect of over 35% in size. Also: potency is read from the fitted curve at half-maximal effect.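 As to Viability: 100% = DMSO wells and 0% = empty wells on each plate.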 The note with it: ATP luminescence, 48 h; Potency: P12-Ichikawa viability; series mostly up to 45.8 µM. The method, boiled down: as §1
Test [9] can be described thus: Quantitative highthroughput screen to assess conditional lethalithy of P12 Ichikawa cells grown in RPMI1640 with untreated serum (RPMI+s) (AID 1963881). Also: nearly all actives have a fitted effect of over 35% in size. Also: potency is read from the fitted curve at half-maximal effect.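 As to Viability: 100% = DMSO wells and 0% = empty wells without cells.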 The note with it: ATP luminescence, 48 h; Potency: viability; series mostly up to 45.8 µM. The method, boiled down: as §1
Test [10] is described as follows: Quantitative highthroughput screen to assess conditional lethalithy of SEM cells grown in Human Plasma-Like Medium with dialyzed fetal bovine serum (HPLM+ds) (AID 1963882). Also: nearly all actives have a fitted effect of over 35% in size. Also: potency is read from the fitted curve at half-maximal effect. Particulars: SEM B-ALL cells in HPLM+ds, CellTiter-Glo viability, 48 h; series mostly up to 45.8 µM. The method in brief: as §1
Test [11] can be described thus: Quantitative highthroughput screen to assess conditional lethalithy of SEM cells grown in RPMI1640 with dialyzed fetal bovine serum (RPMI+ds) (AID 1963884). Also: nearly all actives have a fitted effect of over 35% in size. Also: potency is read from the fitted curve at half-maximal effect.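 As to Viability: 100% = DMSO control wells and 0% = empty wells without cells.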 The note with it: SEM B-ALL cells, RPMI+dialyzed FBS, CellTiter-Glo viability, 48 h; series mostly up to 45.8 µM. The method, boiled down: as §1
Test [12] can be described thus: Cellular viability qHTS for adrenocortical cancer (ACC) cell line SW-13 (AID 1963989). Also: nearly all actives have a fitted effect of over 65% in size. Also: potency is read from the fitted curve at half-maximal effect.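 As to activity (max response): cells grown in serum-free medium with ITS supplement; % is scaled to controls: 0 for no effect and ±100 for the full control effect.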 The note with it: SW-13 ACC cells viability, CellTiter-Glo, 48 h; activity (max response): active compounds read low. The method in brief:
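SW-13 cells in ITS-supplemented serum-free DMEM were plated overnight, then exposed for 48 h at 37C to compound titrations (up to 46 uM final). Viability was read by CellTiter-Glo luminescence; four-parameter logistic fits gave IC50 and efficacy.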

Test [13] in a line: Quantitative highthroughput screen to assess conditional lethalithy of SEM cells grown in RPMI1640 with unreated serum (RPMI+s) (AID 1963883). Also: nearly all actives have a fitted effect of over 35% in size. Also: potency is read from the fitted curve at half-maximal effect.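 As to Viability: 100% = DMSO wells and 0% = empty wells without cells.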 Particulars: SEM B-ALL cells, CellTiter-Glo viability, 48 h; series mostly up to 45.8 µM. The method in brief: as §1
Test [14] can be described thus: Cellular viability qHTS for adrenocortical cancer (ACC) cell line NCI-H295R (AID 1963990). Also: nearly all actives have a fitted effect of over 60% in size. Also: potency is read from the fitted curve at half-maximal effect. The note with it: CellTiter-Glo ATP luminescence, 48 h; series mostly up to 46.1 µM. The method in brief: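 Luminescent ATP read-out (CellTiter-Glo, 20 min RT) after 48 h drug exposure of NCI-H295R cells; a titration up to 46 uM final. Data normalized to doxorubicin (100% inhibition) and DMSO (0%); 4-parameter fit gives IC50, max response.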

The structures appear in SMILES notation. “And” between values parts separate entries of the source, which are not always exact repeats. Equal values may be shown once. Inconclusive results are not listed. Values without a mark were called inactive. The source made the active and inactive calls. Calls follow the shape of the dose curve; as a rule, active = well fitted curve in the direction sought with a large enough effect; inconclusive = small, poorly fitted or top-dose-only effect, or another doubt; inactive = no such curve, though single readings can be large; an effect the other way counts as inactive or inconclusive.

Sequence of Cytochrome P450 3A7 (Homo sapiens) (P24462 whole entry, looked up): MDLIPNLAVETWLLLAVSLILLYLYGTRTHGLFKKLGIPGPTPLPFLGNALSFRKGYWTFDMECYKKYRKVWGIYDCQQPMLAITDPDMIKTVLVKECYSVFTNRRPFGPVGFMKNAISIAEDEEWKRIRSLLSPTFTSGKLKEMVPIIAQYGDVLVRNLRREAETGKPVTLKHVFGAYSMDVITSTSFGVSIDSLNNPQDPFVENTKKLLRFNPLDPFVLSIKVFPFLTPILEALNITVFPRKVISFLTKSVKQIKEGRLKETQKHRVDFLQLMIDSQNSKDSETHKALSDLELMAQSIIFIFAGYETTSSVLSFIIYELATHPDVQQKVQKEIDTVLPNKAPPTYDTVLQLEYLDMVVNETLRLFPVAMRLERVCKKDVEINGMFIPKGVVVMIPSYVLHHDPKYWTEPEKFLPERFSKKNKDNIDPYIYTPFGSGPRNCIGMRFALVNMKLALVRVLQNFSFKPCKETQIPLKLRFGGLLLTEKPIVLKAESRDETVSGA

As for `O=C(c1ccc(C(=O)N2CCC(N3CCCC3)CC2)c(Nc2ccccc2)c1)N1CCC(N2CCCC2)CC1`, the Potency result in [1], in test [2], in test [3], in test [4], in test [5] and in [6] was “inactive” each time. Moreover, the Potency result in test [7], in test [8], in [9], in test [10] and in test [11] was “inactive” throughout. Moreover, in test [12], the activity (max response) is 11.8%.

In the case of `CC(=O)c1cnc2ccc(-c3cc(Cl)c(O)c(Cl)c3)nc2c1NC1CCC(CN(C)C)CC1` (configuration not stated), the Potency result in [1] was “inactive”. Moreover, the Potency was 4.7 nM (active) and 0.8 nM (active) in test [2]; 11.9 nM (active) and 2.9 nM (active) in test [3]; 132 nM (active) in test [4]; 132 nM (active) in test [5]; 66 nM (active) in test [6]; 132 nM (active) in test [8]. Also, the Potency in test [9] was 148 nM (active); in test [10], 74.1 nM (active); in test [13], 74.1 nM (active); in test [11] it was 58.8 nM (active); in [12], 75.1 nM (active); in [14], 212 nM (active).

As to `NS(=O)(=O)c1cc2c(cc1Cl)NCNS2(=O)=O`, the Potency entry in test [1], in test [2], in test [3], in [4], in test [5] and in [6] was “inactive” in each case. The Potency result in test [7], in test [9], in test [10], in test [13], in test [11] and in test [14] was “inactive” throughout. The activity (max response) in [12] was 11.9% and 0.967%.

With `Clc1cccc(Cl)c1NC1=NCCN1`, the Potency entry in [1], in test [2], in test [3], in test [4], in test [5] and in test [6] was “inactive” each time. The Potency entry in test [7], in test [8], in [9], in [10], in test [13] and in test [14] was “inactive” throughout. Further, the activity (max response) in [12] is 13.1%.

In the case of `Nc1ccc(S(N)(=O)=O)cc1`, the Potency result in test [1], in [2], in [3], in test [4], in test [5] and in test [6] was “inactive” in each case. Also, the Potency entry in test [7], in [8], in test [9], in test [10], in [13] and in test [11] was “inactive” in each case. In addition, in test [14], the Potency result was “inactive”. Besides, in [12], the activity (max response) is 16.5% and -23.7%.

In the case of `Cc1cnc(NC(=O)C2=C(O)c3ccccc3S(=O)(=O)N2C)s1`, the Potency entry in [1], in [2], in test [3], in test [4], in test [5] and in test [6] was “inactive” in each case. Besides, the Potency entry in test [7], in [8], in [9], in test [10], in test [13] and in test [11] was “inactive” throughout. Also, the Potency entry in [14] is “inactive”. Further, the activity (max response) in test [12] was 12.3% [middle of 4 runs].

`N[C@@H]1CONC1=O`: the Potency entry in [1], in test [2], in test [3], in test [4], in test [5] and in [6] was “inactive” each time. Besides, the Potency result in test [7], in test [8], in test [9], in [10], in test [11] and in test [14] was “inactive” throughout. Moreover, in test [12], the activity (max response) is 0.98% and -6.89%.

With `N=c1nc(N2CCCCC2)cc(N)n1O`, the Potency entry in test [1], in test [2], in test [3], in [4], in test [5] and in test [7] was “inactive” throughout. Moreover, the Potency result in test [8], in test [9] and in test [14] was “inactive” throughout. Besides, the activity (max response) in test [12] was 5.33%.
